# Source: PubChem BioAssay
# Values joined by “and” are separate entries in the source; they are usually repeats but may differ in a detail not shown here. Identical values can stand only once. Results filed as inconclusive are left out. For some assays here: Potency and affinity values are given separately. Active and inactive are the calls of the source. Unless noted, cut-off not given; nearly all actives show IC50 up to about 0.91 µM.
# Legend:
# [1] = biological target: Calcium-dependent protein kinase 4 (Plasmodium falciparum (isolate 3D7)) (UniProt Q8IBS5); assay: PfCDPK4 kinase inhibitors, biochemical, TCAMS library (AID 1159588); settings: recombinant PfCDPK4, Kinase-Glo ATP depletion luminescence
# Calcium-dependent protein kinase 4 (Plasmodium falciparum (isolate 3D7)), sequence (Q8IBS5 whole entry, looked up): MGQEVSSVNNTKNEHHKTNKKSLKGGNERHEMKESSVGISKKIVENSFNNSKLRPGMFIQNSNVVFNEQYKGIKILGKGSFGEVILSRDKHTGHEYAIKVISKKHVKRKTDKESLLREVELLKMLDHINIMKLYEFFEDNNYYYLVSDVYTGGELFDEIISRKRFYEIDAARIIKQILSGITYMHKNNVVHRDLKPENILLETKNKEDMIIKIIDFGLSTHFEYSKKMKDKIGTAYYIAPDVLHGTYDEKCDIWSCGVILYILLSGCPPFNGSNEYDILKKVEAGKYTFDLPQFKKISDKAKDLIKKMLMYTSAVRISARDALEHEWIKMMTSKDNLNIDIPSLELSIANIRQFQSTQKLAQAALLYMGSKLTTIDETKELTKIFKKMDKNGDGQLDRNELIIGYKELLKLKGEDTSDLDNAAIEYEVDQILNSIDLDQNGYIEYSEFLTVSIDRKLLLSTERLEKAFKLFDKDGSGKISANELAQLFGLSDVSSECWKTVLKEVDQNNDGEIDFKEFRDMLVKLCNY
# [2] = HepG2 cytotoxicity, primary screen, cytotoxicity control for P. falciparum antimalarial project, cell-based, ATP luminescence (AID 2303;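 active means inhibition above 50%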;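 further: 0% = DMSO wells and 100% = digitonin-killed cells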); settings: HepG2 viability, 24-48 h, at 10 µM, stronger effect = higher value
# [3] = enhancers of SMN2 over SMN1 splicing, cell-based, SMN2/SMN1 luciferase reporters (AID 1598; call rule not given here); settings: SMN2 vs SMN1 luciferase splicing reporter cells, at 10 µM; SMN1 luciferase ratio: measured here: SMN1 luciferase reporter average; SMN2 luciferase ratio: measured here: SMN2 luciferase reporter average, stronger effect = higher value; SMN2/SMN1 luciferase ratio: stronger effect = higher value
# [4] = protection against mutant huntingtin cytotoxicity, PC12 cells, LDH release (AID 1610); settings: PC12 mutant huntingtin toxicity, final LDH at 4 uM, stronger effect = lower value
# [5] = protection of motor neurons from glutamate death, cell-based, TUNEL DNA degradation staining, MNGlu (AID 1594; call rule not given here); settings: glutamate-induced death, at 1 µM, stronger effect = higher value
structure (smiles),measurement,setting,value
CCN(CC)CCCC(C)Nc1c2ccc(Cl)cc2nc2ccc(OC)cc12 (stereo unspecified),outcome,[1],inactive
CCN(CCO)CCCC(C)Nc1ccnc2cc(Cl)ccc12 (stereo unspecified),inhibition,[2],3% (inactive)
same,outcome,[1],inactive
N=C(N)c1ccc(OCCCCCOc2ccc(C(=N)N)cc2)cc1,outcome,[1],inactive
CCCCCN=C(N)N/N=C/c1c[nH]c2ccc(OC)cc12,inhibition,[2],16% (inactive)
same,outcome,[1],inactive
CC[C@H]1CN2CCc3cc(OC)c(OC)cc3[C@@H]2C[C@@H]1C[C@H]1NCCc2cc(OC)c(OC)cc21,inhibition,[2],43% (inactive)
same,outcome,[1],inactive
CCN(CC)CCCC(C)Nc1ccnc2cc(Cl)ccc12 (stereo unspecified),inhibition,[2],12% (inactive)
same,outcome,[1],inactive
NC12CC3CC(CC(C3)C1)C2,SMN1 luciferase ratio,[3],0.84
same,SMN2/SMN1 luciferase ratio,[3],1.22 (active)
same,SMN2 luciferase ratio,[3],1.01
same,inhibition,[2],31% (inactive)
same,outcome,[1],inactive
c1ccc([C@H]2CN3CCSC3=N2)cc1,inhibition,[2],11% (inactive)
same,outcome,[1],inactive
c1ccc(CC2=NCCN2)cc1,inhibition,[2],3% (inactive)
same,outcome,[1],inactive
CC(C)C(=O)Nc1ccc([N+](=O)[O-])c(C(F)(F)F)c1,normalised LDH release,[4],0.739
CCc1nc(N)nc(N)c1-c1ccc(Cl)cc1,inhibition,[2],66% (active) and 71% (active)
CO[C@@]1(NC(=O)Cc2cccs2)C(=O)N2C(C(=O)O)=C(COC(N)=O)CS[C@@H]21,SMN1 luciferase ratio,[3],1.2
same,SMN2/SMN1 luciferase ratio,[3],1.24 (active)
same,SMN2 luciferase ratio,[3],1.48
COC1=CC(=O)C[C@@H](C)[C@]12Oc1c(Cl)c(OC)cc(OC)c1C2=O,protection,[5],17% (active)
CN(C)CCOC(c1ccc(Cl)cc1)c1ccccn1 (stereo unspecified),normalised LDH release,[4],0.839
